Measured values taken from PubChem BioAssay AID1159580 (chemical genetic matrix, 2015).
Values joined by “and” are separate entries in the source; they are usually repeats but may differ in a detail not shown here. Equal values may be shown once. Screen size: about 5,500 compounds; about 2,000 (36%) were called active. Another 18% or so got no clear call; they are omitted. No stated cut-off is given here; in the data, active means normalized growth mostly below about 0.91 (no sharp cut-off); inconclusive means no clear call, values can overlap the other calls; inactive means mostly above about 0.92. Some of the results follow.

Experiment: chemical genetic growth profiling, strain panel (AID 1159580);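 further: tested at 20 µM; growth read once vehicle control cultures reached saturation at 30 °C; 1 = growth at the plate median or of vehicle wells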
Conditions: growth OD

Measured: normalized growth

C[N+](C)(C)CCCCCC[N+](C)(C)C
inactive: S. cerevisiae deletion strains, locus YAL013W, strain DEP1, stronger effect = lower value 1.01 | S. cerevisiae deletion strains, locus YAL040C, strain CLN3, stronger effect = lower value 0.978 and 0.988 | S. cerevisiae deletion strains, locus YBR021W, strain FUR4, stronger effect = lower value 0.997 | S. cerevisiae deletion strains, locus YBR229C, strain ROT2, stronger effect = lower value 0.995 | S. cerevisiae deletion strains, locus YCL029C, strain bik1, stronger effect = lower value 0.988 | S. cerevisiae deletion strains, locus YCL061C, strain MRC1 (second series), stronger effect = lower value 1.01 and 1 | S. cerevisiae deletion strains, locus YDL035C, strain GPR1, stronger effect = lower value 1 | S. cerevisiae deletion strains, locus YDL074C, strain BRE1, stronger effect = lower value 1.07 | S. cerevisiae deletion strains, locus YDL101C, strain DUN1, stronger effect = lower value 0.993 | S. cerevisiae deletion strains, locus YDL134C, strain PPH21, stronger effect = lower value 0.98 | S. cerevisiae deletion strains, locus YDL185W, strain tfp1, stronger effect = lower value 0.984 | S. cerevisiae deletion strains, locus YDL192W, strain arf1, stronger effect = lower value 0.98 | S. cerevisiae deletion strains, locus YDR101C, strain arx1, stronger effect = lower value 1.03 | S. cerevisiae deletion strains, locus YDR150W, strain NUM1, stronger effect = lower value 1 and 0.998 | S. cerevisiae deletion strains, locus YDR162C, strain NBP2, stronger effect = lower value 0.985 | S. cerevisiae deletion strains, locus YDR318W, strain mcm21, stronger effect = lower value 0.984 | S. cerevisiae deletion strains, locus YDR363W, strain ESC2, stronger effect = lower value 1.01 and 0.998 | S. cerevisiae deletion strains, locus YDR388W, stronger effect = lower value 0.982 | S. cerevisiae deletion strains, locus YDR502C, strain sam2, stronger effect = lower value 0.985 | S. cerevisiae deletion strains, locus YEL061C, strain CIN8, stronger effect = lower value 0.993 | S. cerevisiae deletion strains, locus YER002W, strain NOP16, stronger effect = lower value 1.03 and 1 | S. cerevisiae deletion strains, locus YER110C, stronger effect = lower value 0.979 | S. cerevisiae deletion strains, locus YER155C, strain BEM2, stronger effect = lower value 0.998 | S. cerevisiae deletion strains, locus YER167W, strain BCK2, stronger effect = lower value 0.994 | S. cerevisiae deletion strains, locus YGL078C, strain dbp3, stronger effect = lower value 0.981 | S. cerevisiae deletion strains, locus YGL086W, strain mad1, stronger effect = lower value 1.02 | S. cerevisiae deletion strains, locus YGL248W, strain PDE1, stronger effect = lower value 1 | S. cerevisiae deletion strains, locus YGR078C, strain PAC10, stronger effect = lower value 1.03 and 0.99 | S. cerevisiae deletion strains, locus YGR135W, strain pre9, stronger effect = lower value 0.95 | S. cerevisiae deletion strains, locus YGR229C, strain SMI1, stronger effect = lower value 0.99 | S. cerevisiae deletion strains, locus YGR252W, strain gcn5, stronger effect = lower value 0.948 | S. cerevisiae deletion strains, locus YHR030C, strain SLT2, stronger effect = lower value 0.987 and 1.05 | S. cerevisiae deletion strains, locus YHR079C, strain IRE1 (second series), stronger effect = lower value 0.993 | S. cerevisiae deletion strains, locus YHR079C, strain IRE1, stronger effect = lower value 1.04 | S. cerevisiae deletion strains, locus YHR094C, strain hxt1, stronger effect = lower value 0.987 | S. cerevisiae deletion strains, locus YHR129C, strain ARP1, stronger effect = lower value 0.988 | S. cerevisiae deletion strains, locus YHR200W, strain rpn10, stronger effect = lower value 0.989 | S. cerevisiae deletion strains, locus YIL066C, strain RNR3, stronger effect = lower value 0.994 | S. cerevisiae deletion strains, locus YIL073C, strain SPO22, stronger effect = lower value 0.953 | S. cerevisiae deletion strains, locus YIL125W, strain kgd1, stronger effect = lower value 1 | S. cerevisiae deletion strains, locus YIR030C, strain dcg1, stronger effect = lower value 0.985 | S. cerevisiae deletion strains, locus YJL095W, strain BCK1, stronger effect = lower value 1 and 1.05 | S. cerevisiae deletion strains, locus YJL134W, strain LCB3, stronger effect = lower value 0.989 | S. cerevisiae deletion strains, locus YJL168C, strain set2, stronger effect = lower value 1 | S. cerevisiae deletion strains, locus YJL187C, strain SWE1 (second series), stronger effect = lower value 0.999 | S. cerevisiae deletion strains, locus YJR043C, strain POL32, stronger effect = lower value 1 | S. cerevisiae deletion strains, locus YJR066W, strain TOR1, stronger effect = lower value 0.96 | S. cerevisiae deletion strains, locus YJR075W, strain HOC1, stronger effect = lower value 0.998 and 1.01 | S. cerevisiae deletion strains, locus YKL009W, strain mrt4, stronger effect = lower value 0.99 | S. cerevisiae deletion strains, locus YKL068W, stronger effect = lower value 0.988 | S. cerevisiae deletion strains, locus YKL085W, strain MDH1 (second series), stronger effect = lower value 0.998 | S. cerevisiae deletion strains, locus YKL085W, strain MDH1, stronger effect = lower value 0.998 | S. cerevisiae deletion strains, locus YKL190W, strain CNB1, stronger effect = lower value 1.01 | S. cerevisiae deletion strains, locus YKR001C, strain vps1, stronger effect = lower value 1 | S. cerevisiae deletion strains, locus YLR039C, strain RIC1, stronger effect = lower value 1 | S. cerevisiae deletion strains, locus YLR058C, strain SHM2, stronger effect = lower value 0.987 | S. cerevisiae deletion strains, locus YLR102C, strain apc9, stronger effect = lower value 0.987 | S. cerevisiae deletion strains, locus YLR113W, strain HOG1, stronger effect = lower value 1.1 | S. cerevisiae deletion strains, locus YLR262C, strain YPT6, stronger effect = lower value 0.97 | S. cerevisiae deletion strains, locus YLR268W, strain sec22, stronger effect = lower value 0.99 | S. cerevisiae deletion strains, locus YLR330W, strain CHS5, stronger effect = lower value 0.99 | S. cerevisiae deletion strains, locus YLR342W, strain FKS1 (second series), stronger effect = lower value 0.976 | S. cerevisiae deletion strains, locus YLR371W, strain rom2, stronger effect = lower value 0.988 | S. cerevisiae deletion strains, locus YLR418C, strain cdc73, stronger effect = lower value 0.946 | S. cerevisiae deletion strains, locus YML016C, strain PPZ1, stronger effect = lower value 0.99 | S. cerevisiae deletion strains, locus YML032C, strain rad52, stronger effect = lower value 1 | S. cerevisiae deletion strains, locus YML124C, strain tub3, stronger effect = lower value 0.995 | S. cerevisiae deletion strains, locus YMR078C, strain ctf18, stronger effect = lower value 0.983 | S. cerevisiae deletion strains, locus YMR223W, strain ubp8, stronger effect = lower value 0.964 | S. cerevisiae deletion strains, locus YMR263W, strain SAP30, stronger effect = lower value 1.01 and 0.998 | S. cerevisiae deletion strains, locus YMR307W, strain GAS1, stronger effect = lower value 0.96 and 1.01 | S. cerevisiae deletion strains, locus YNL067W, strain RPL9B, stronger effect = lower value 1.01 | S. cerevisiae deletion strains, locus YNL128W, strain TEP1, stronger effect = lower value 0.992 and 1.01 | S. cerevisiae deletion strains, locus YNL153C, strain GIM3, stronger effect = lower value 1.03 and 1.01 | S. cerevisiae deletion strains, locus YNL175C, strain NOP13, stronger effect = lower value 0.99 and 1.02 | S. cerevisiae deletion strains, locus YNL183C, strain NPR1, stronger effect = lower value 1.01 | S. cerevisiae deletion strains, locus YNL197C, strain WHI3, stronger effect = lower value 0.999 and 1.02 | S. cerevisiae deletion strains, locus YNL224C, strain SQS1, stronger effect = lower value 0.994 and 1.04 | S. cerevisiae deletion strains, locus YNL233W, strain BNI4, stronger effect = lower value 1.01 | S. cerevisiae deletion strains, locus YNL250W, strain rad50, stronger effect = lower value 0.957 | S. cerevisiae deletion strains, locus YNL271C, strain bni1, stronger effect = lower value 0.984 | S. cerevisiae deletion strains, locus YNL298W, strain CLA4, stronger effect = lower value 0.981 | S. cerevisiae deletion strains, locus YNL307C, strain MCK1, stronger effect = lower value 0.985 | S. cerevisiae deletion strains, locus YNL322C, strain KRE1, stronger effect = lower value 0.998 and 0.995 | S. cerevisiae deletion strains, locus YNR052C, strain pop2, stronger effect = lower value 0.987 | S. cerevisiae deletion strains, locus YOL006C, strain TOP1, stronger effect = lower value 1.06 | S. cerevisiae deletion strains, locus YOL012C, strain htz1 1.51 | S. cerevisiae deletion strains, locus YOL147C, strain pex11, stronger effect = lower value 0.99 | S. cerevisiae deletion strains, locus YOR061W, strain CKA2, stronger effect = lower value 0.995 | S. cerevisiae deletion strains, locus YOR069W, strain VPS5, stronger effect = lower value 0.987 | S. cerevisiae deletion strains, locus YOR083W, strain WHI5 (second series), stronger effect = lower value 0.968 and 0.999 | S. cerevisiae deletion strains, locus YOR136W, strain idh2, stronger effect = lower value 0.994 | S. cerevisiae deletion strains, locus YOR144C, strain elg1, stronger effect = lower value 0.993 | S. cerevisiae deletion strains, locus YOR184W, strain ser1, stronger effect = lower value 0.988 | S. cerevisiae deletion strains, locus YOR231W, strain MKK1, stronger effect = lower value 1.09 | S. cerevisiae deletion strains, locus YOR316C, strain cot1, stronger effect = lower value 0.988 | S. cerevisiae deletion strains, locus YPL055C, strain LGE1, stronger effect = lower value 1.04 | S. cerevisiae deletion strains, locus YPL256C, strain CLN2, stronger effect = lower value 1.05 | S. cerevisiae deletion strains, locus YPR119W, strain clb2, stronger effect = lower value 0.997 | S. cerevisiae deletion strains, locus YPR141C, strain kar3, stronger effect = lower value 0.98 | S. cerevisiae deletion strains, locus YPR163C, strain tif3, stronger effect = lower value 1.01 | S. cerevisiae deletion strains, locus YPR167C, strain met16, stronger effect = lower value 0.983 | S. cerevisiae deletion strains, strain wtn01, stronger effect = lower value 0.982 | S. cerevisiae strains, strain wild type, stronger effect = lower value 0.995
